Screening data as filed in PubChem.
Only some compounds are listed: those with a hit (about 5.7% of all), similar ones and a draw of the others.
VP16 counter – inhibits Gal4-VP16 luciferase reporter, ROR gamma counter-screen; Drosophila S2 Gal4-VP16 UAS-luciferase, luminescence, 20 h; Potency, µM (series often up to 53.6 µM), actives largely listed as inhibitors; 310,000 compounds, 3.5% hits; AID 2546;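 note: Gal4-VP16 expression switched on by copper sulfate through the metallothionein promoter; nearly all actives have a fitted effect of over 50% in size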
NPSR antagonist – neuropeptide S receptor (human) antagonism, cAMP. 220,000 compounds, 1% hits. AID 1461. CHO-NPSR cells, cAMP TR-FRET, antagonist mode. Potency, µM (highest dose often 38.3 µM), actives largely listed as inhibitors. Q6W5P4; note: nearly all actives have a fitted effect of over 50% in size
B2AR arrestin – agonists driving beta-arrestin recruitment to human beta2-adrenergic receptor; 330,000 compounds, 0.02% hits; Potency, µM (doses to about 46.1 µM), actives largely listed as activators; AID 492947; beta-arrestin recruitment to beta2AR, cell-based reporter; P07550; note: nearly all actives have a fitted effect of over 65% in size
RORgamma inh – ROR gamma (mouse) transcription inhibition; 310,000 compounds, 5.4% hits; P51450; AID 2551; Drosophila S2 Gal4-RORgamma UAS-luciferase reporter, 20 h; Potency, µM (highest dose often 53.6 µM), most hits filed as inhibitors; note: nearly all actives have a fitted effect of over 60% in size
Target sequence (P51450 whole entry, looked up, the tested form may be a part): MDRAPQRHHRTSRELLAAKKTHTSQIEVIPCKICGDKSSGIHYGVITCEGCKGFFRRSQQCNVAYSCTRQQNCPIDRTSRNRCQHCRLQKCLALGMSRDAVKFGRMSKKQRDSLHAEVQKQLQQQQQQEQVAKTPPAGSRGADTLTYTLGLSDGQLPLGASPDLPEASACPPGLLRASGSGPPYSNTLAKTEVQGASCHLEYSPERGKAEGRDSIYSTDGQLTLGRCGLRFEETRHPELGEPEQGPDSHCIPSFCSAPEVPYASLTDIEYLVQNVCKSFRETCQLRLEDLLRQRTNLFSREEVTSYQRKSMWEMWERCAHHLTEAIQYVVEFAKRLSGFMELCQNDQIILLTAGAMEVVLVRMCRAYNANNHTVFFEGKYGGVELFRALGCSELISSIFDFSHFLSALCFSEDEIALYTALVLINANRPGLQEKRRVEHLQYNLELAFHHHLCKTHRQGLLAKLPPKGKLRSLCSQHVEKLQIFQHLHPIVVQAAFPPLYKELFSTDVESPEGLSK
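Luminescence from a UAS-regulated Photinus luciferase reporter in stably transfected Drosophila Schneider cells is measured; decreased signal marks ROR gamma inhibition. Fusion expression is induced by 700 uM copper sulfate for 20 hr.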
Numbers stand for hits. Calls come from the whole dose curve; as a rule, active = well fitted curve in the direction sought with a large enough effect; inconclusive = small, poorly fitted or top-dose-only effect, or another doubt; inactive = no such curve, though single readings can be large; an effect the other way counts as inactive or inconclusive.

COc1ccccc1-c1cc(C(F)(F)F)nc(N2CCCC2)n1 was read as VP16 counter inactive, NPSR antagonist inactive, B2AR arrestin inactive and RORgamma inh inactive.
For O=c1[nH]c(-c2ccccn2)nc(C(F)(F)F)c1Br the results were VP16 counter 5µM, NPSR antagonist inconclusive, B2AR arrestin inactive and RORgamma inh 2.2µM.
For CCN(CC)S(=O)(=O)c1cccc(NC(=O)CCNC(=O)NC23CC4CC(CC(C4)C2)C3)c1 the results were B2AR arrestin inactive.
Screening COc1ccc2c(C)cc(SCC(=O)Nc3cccnc3Cl)nc2c1 returned VP16 counter inactive, NPSR antagonist inconclusive, B2AR arrestin inactive and RORgamma inh inactive.
CCOC(=O)c1ccc(NC(=O)c2nc(SC)ncc2Cl)cc1 was read as VP16 counter inactive, B2AR arrestin inactive and RORgamma inh inactive.
`CC1=NOC(=O)/C1=C\c1ccc(-c2ccccc2Br)o1` gave VP16 counter inactive, NPSR antagonist 10µM, B2AR arrestin inactive and RORgamma inh inactive.
Screening CCOc1ccc(N(CCCCO)C(=S)NC(=O)c2ccc(C)c(Br)c2)cc1 returned VP16 counter 5.6µM, NPSR antagonist inactive, B2AR arrestin inactive and RORgamma inh 2.5µM.
For Cc1ccc(C(=O)N/N=C/c2cc(Br)ccc2O)cn1 the results were VP16 counter 1.12µM, B2AR arrestin inactive and RORgamma inh 2.51µM.
For CCC(NC(=O)C1(C)CC1(Br)Br)c1ccc(C)cc1 (centres undefined) the results were VP16 counter inactive, NPSR antagonist inactive, B2AR arrestin inactive and RORgamma inh inactive.
For CCCCCCCCCC(=O)NO the results were VP16 counter inactive and RORgamma inh inactive.
COc1ccc(N2C(=O)CC(SCC(=O)O)C2=O)cc1 (centres undefined) was read as VP16 counter inactive, NPSR antagonist inactive, B2AR arrestin inactive and RORgamma inh inactive.
CSc1nc2ccccc2n1Cc1c(Cl)cccc1Cl was read as VP16 counter inactive, NPSR antagonist inactive, B2AR arrestin inactive and RORgamma inh inconclusive.
Cc1ccc(-n2nc3ccc(NC(=S)NC(=O)/C=C/c4ccco4)cc3n2)cc1 was read as VP16 counter inconclusive, NPSR antagonist inactive, B2AR arrestin inactive and RORgamma inh 3.16µM.
For COc1ccc(OC)c(NC(=O)c2cc(-c3ccc(C)cc3O)n[nH]2)c1 the results were VP16 counter inactive, NPSR antagonist inactive, B2AR arrestin inactive and RORgamma inh inactive.
COc1ccc(-c2n[nH]c(=S)n2-c2ccc(C)cc2)cc1 was read as VP16 counter 10µM, NPSR antagonist inactive, B2AR arrestin inactive and RORgamma inh 0.891µM.
Cc1ccoc1C(=O)Nc1ccc(CC(=O)O)cc1 was read as VP16 counter inconclusive, NPSR antagonist inactive, B2AR arrestin inactive and RORgamma inh 0.5µM.
Screening Cc1ccc2nc(-c3ccc(NC(=O)COCC(=O)O)cc3)sc2c1 returned VP16 counter inactive, NPSR antagonist inactive, B2AR arrestin inactive and RORgamma inh inactive.
For CC(/C=C/c1ccc(N(C)C)cc1)=N/N=C1/NC(=O)CC(C(=O)Nc2ccc(Cl)cc2)S1 (centres undefined) the results were VP16 counter 8.91µM, NPSR antagonist inactive, B2AR arrestin inactive and RORgamma inh 2.51µM.
`Cn1nnc(NC(=O)c2cccs2)n1` gave VP16 counter inactive, NPSR antagonist inactive, B2AR arrestin inactive and RORgamma inh inactive.
For Cc1ccc(/C=C/C(=O)N2CCc3ccccc3C2)cc1 the results were VP16 counter inconclusive, NPSR antagonist inactive, B2AR arrestin inactive and RORgamma inh 17.8µM.
OCCN(Cc1ccccc1)C(=S)Nc1ccc(F)cc1 was read as VP16 counter inactive, NPSR antagonist inactive, B2AR arrestin inactive and RORgamma inh inactive.
For O=C(N/C(=C/c1cn(-c2ccccc2)nc1-c1ccccc1)C(=O)N1CCOCC1)c1ccc(Cl)cc1Cl the results were VP16 counter inactive, NPSR antagonist inactive, B2AR arrestin inactive and RORgamma inh inactive.
`O=C(CSc1cccc2cccc(Cl)c12)NC1=NCCS1` gave VP16 counter 11µM, NPSR antagonist inactive, B2AR arrestin inactive and RORgamma inh 10µM.
For Cc1cc(C(=O)c2ccc(Cl)cc2)c(NC(=O)CCl)s1 the results were VP16 counter inconclusive, NPSR antagonist inactive, B2AR arrestin inactive and RORgamma inh 10µM.
Screening Fc1ccc2[nH]c3c(NCc4ccccc4)ncnc3c2c1 returned VP16 counter 5.6µM, B2AR arrestin inactive and RORgamma inh inconclusive.
Screening Cc1ccc(C(=O)Nc2ccccc2C(=O)NCc2ccco2)cc1 returned B2AR arrestin inactive.
